Measurements reported in PubChem BioAssay (NCI).
The panel holds about 83,000 compounds, 20% with a hit somewhere; the sample as a whole holds those more often.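 Single-concentration screen, 48 h exposure, 96-well plates. Endpoint: percent growth. Below 10 = active.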 Unmarked numbers belong to inactive results. Calls of active or inactive are those of the source.

test system: SK-MEL-5 melanoma; test: NCI-60 one-dose screen, 48 h (100 = growth as untreated, 0 = no growth, -100 = all killed); conditions: 10 µM unless noted
Experimental: Growth inhibition of the SK-MEL-5 human tumor cell line is measured as a screen for anti-cancer activity. Cells are grown in 96 well plates and exposed to the test compound for 48 hours. Compounds are tested at a single concentration, which is 10^-5 M for most compounds. The reported endpoint is percent growth (GI% or GIPRCNT), where numbers from 0 - 100% represent growth inhibition, and numbers from -100% - 0 represent cell death. For example, a value of 40 represents 60% growth inhibition. A value of 0 means no net growth occurred over the course of the experiment. A value of -40 indicates 40% of cells at the beginning of the experiment died by the end of the experiment. A value of -100 means all cells are dead at the end of the experiment.
NCI-60 Human Tumor Cell Lines Screen was performed using the standard one-dose NCI protocol, which is described in more detail at https://dtp.cancer.gov/discovery_development/nci-60/default.htm.
Compounds with GIPRCNT values below 10 were considered active. Activity score was based on GIPRCNT using the following formula: […]
Score is 0 for GIPRCNT values of 100 or above, 50 for GIPRCNT values of 0, and 100 for GIPRCNT values of -100.

Structure (SMILES) | growth
CN1CCN(c2ccc(C(=O)Nc3cccc(-c4cn(-c5ccc(S(N)(=O)=O)cc5)nn4)c3)cc2C(F)(F)F)CC1 | 90.6%
COc1cc(/C=N/Nc2ccnc3cc(Cl)ccc23)cc(OC)c1O | -92.7% (active)
Oc1ccc(CSc2nnc(-c3ccccc3)n2-c2ccccc2)c2cccnc12 | -22% (active)
COc1cc2c3c(n(CCCN4CCCCC4)c(=O)c2cc1OC)-c1cc2c(cc1C3=O)OCO2 | 60.8%
COc1cc2c3c(n(CCCNC4CCC4)c(=O)c2cc1OC)-c1cc2c(cc1C3=O)OCO2 | 76.8%
CN(C)C(=O)C1=NC(CO)C(=O)N(c2ccc(Cl)cc2)N1 (stereo not given) | 102%
Fc1ccc(-c2cc3nc(C(Cl)Cl)nc(-c4cccs4)n3n2)cc1 | 92%
O=C(Cn1cc(CN2C(=O)c3ccc([N+](=O)[O-])cc3C2=O)nn1)Nc1ccc(F)cc1Cl | 101%
COC(=O)[C@@]1(C)CC[C@]2(C)CC[C@]3(C)C(=CC(=O)[C@@H]4[C@@]5(C)Cc6c(n(CC#CCN7CCN(C)CC7)c7ccccc67)C(C)(C)[C@@H]5CC[C@]43C)[C@@H]2C1 | 87.2%
COc1ccc(S(=O)(=O)n2cc(C=O)c3ccccc32)c(OC)c1 | 67.3%
CCCCSc1nnc(-c2ccc(-c3ccc(Cl)cc3)nc2C)o1 | 99.3%
CCN(CC)CCN1C(=O)c2c(c3c4cccnc4[nH]c3c3ccc4ccccc4c23)C1=O | 80%
CN1CCN(c2nc(-c3cnc4ccccc4n3)cc3ccccc23)CC1 | 66.4%
CC1=C2C(=C[C@@](C)(COS(N)(=O)=O)[C@@H]2O)C(=O)[C@](C)(O)C12CC2 | 89.5%
O=C(CCCCCCN1CC(=O)N2[C@@H](c3ccc(Cl)c(F)c3)c3[nH]c4ccccc4c3C[C@H]2C1=O)NO | 86%
COc1c([C@@H](CC(C)C)OC(C)=O)ccc2c1C(=O)OCc1cc(C)cc(O)c1O2 | 8.29% (active)
COc1ccccc1/C=C/C(=O)c1nnn(-c2ccc(C(=O)O)cc2)c1C | 95.7%
CS(=O)(=O)c1ccc(-c2nn(-c3ccccc3)cc2/C=C/C(=O)c2ccc(Br)cc2)cc1 | 92.4%
CS(=O)(=O)c1ccc2c(c1)c1c(n2Cc2ccc(Cl)cc2)CCCC1 | 82.4%
CS(=O)(=O)c1nccc(-c2c(-c3ccc(F)c(OCCc4ccc(F)cc4)c3)nc3sccn23)n1 | 92.1%

Structure (SMILES) | growth
COc1ccc([C@@H]2[C@@H](O)C(=O)N2c2cc(OC)c(OC)c(OC)c2)cc1Cl | 0.0843% (active)
O=C(Nc1cccc(-c2nc(-c3ccc(NC(=O)c4cccnc4)cc3Cl)no2)c1)Nc1ccc(NC(=O)C2CC2)c(C(F)(F)F)c1 | -92.9% (active)
COc1ccc(C2CC(c3ccc(Nc4nc(NCCO)nc(Nc5ccc(Cl)cc5)n4)cc3)=Nc3c(N)nc(N)nc3N2)cc1 (stereo not given) | 59.8%
CCOC(=O)C1=C(C)Nc2nnc(Nc3ccccc3)n2C1c1ccccc1 (stereo not given) | 89.9%
COc1ccc([C@H]2[C@H](O)C(=O)N2c2cc(OC)c(OC)c(OC)c2)cc1O | 0.345% (active)
c1ccc(-c2c(-c3ccccc3)[n+](Cc3ccc4ccccc4c3)c(-c3ccccc3)n2Cc2ccc3ccccc3c2)cc1 | -99.1% (active)
COc1ccc(-c2cc(-c3cccc4ccccc34)n3c(n2)nc2ccccc23)cc1 | 30.4%
COc1ccc(-c2cc(-c3ccc(Cl)cc3)nc3nc(N)nn23)cc1 | 93.6%
CCCC(=O)NC(c1cccnc1)c1ccc2c(C)ccnc2c1O (stereo not given) | 4.06% (active)
O=C(c1ccc(O)cc1)[C@@H]1[C@@H]2CCCN2[C@@]2(C(=O)N(C(=O)c3ccc(F)cc3)c3ccccc32)[C@H]1c1ccc(F)cc1 | 95%
Cc1ccc(NC(=O)c2cccc(CN3CCN(C)CC3)c2)cc1Oc1ccc(-c2[nH]nc3ncnc(N)c23)cc1 | 76.7%
COc1cc(-c2noc(C[C@@H](NC(=O)OCc3ccccc3)C(C)C)n2)cc(OC)c1OC | 99.3%
Cc1nn(-c2ccc(Br)cc2)c2nc(CCl)[nH]c(=O)c12 | 102%
COc1ccc(NC2=C(Cl)C(=O)C(C)=C(C)C2=O)cc1 | 97.7%
COc1cc([C@H]2OC[C@H]3[C@@H]2CO[C@@H]3c2ccc(O)c(OC)c2)ccc1O | 57.3%
Cc1cc(F)cc(NS(=O)(=O)c2ccc(-c3cnc(C4CC4)o3)cc2)c1 | 21.5%
CC(C)=CCC[C@](C)(O)[C@H]1CC[C@]2(C)[C@@H]1CC[C@@H]1[C@@]3(C)CCC(NC(=O)c4ccccc4C(=O)O)C(C)(C)[C@@H]3CC[C@]12C (stereo not given in full) | 55.4%
O=S(=O)(Nc1cc(Cl)cc(Cl)c1)c1ccc(-c2cnc(C3CC3)o2)cc1 | 36.9%
COc1ccc(Cn2cc3c(c2-c2ccccc2)CCCc2cnoc2-3)cc1[N+](=O)[O-] | 71.5%
COc1cc2cc(Oc3ccc(NC(=O)Nc4cccc(C(F)(F)F)c4)cc3)c(C)nc2cc1OCCN(C)C | 81.2%
